Rows were chosen to be rich in hits. Some 2.4% of all compounds tested hit in one or more screens of this group.
Nrf2 inh: Nrf2 qHTS screen for inhibitors. A549 ARE-Fluc reporter, luciferase luminescence, 18-24 h. 360,000 compounds, 2.1% hits. Potency, µM (titrated, usually from 46 µM), inactives show at the highest dose activity change, negative = inhibition, hits mostly inhibitors; further: on the % scale 0 is the no-effect control and ±100 the full control effect; nearly all actives have a fitted effect of over 60% in size
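Reporter: ARE-Fluc in A549. Exposure: 18-24 h, 37 °C, 5% CO2, 5% FBS OPTI-MEM. Readouts: fluorescent cytotoxicity (CellTiter-Fluor), then luminescent Nrf2 signal after BugLite.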
Nrf2 activator: qHTS of Nrf2 Activators; 410,000 compounds, 0.31% hits; Potency, µM (doses to about 46.1 µM), for inactives: at the top dose activation, hits mostly activators; AID 624171, 2012; AREc32 ARE-luciferase reporter (MCF7-derived line), luminescence, 24 h; further: % of control where 0% means no effect; nearly all actives have a fitted effect of over 65% in size
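Luminescent ARE reporter assay in AREc32_Fluc cells: overnight plating at 37 deg C, 24 hr compound incubation, Steady-Glo added, 30 min RT before reading.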
Epigenetic derep: Quantitative High-Throughput Screen for Regulators of Epigenetic Control; murine LDR cells, GFP reporter derepression, 30 h; Potency, µM (series often up to 53.9 µM), inactives show at the top dose GFP activation, hits mostly activators; 280,000 compounds, 0.2% hits; AID 1865, 2009; further: % of control where 0% means no effect; nearly all actives have a fitted effect of over 60% in size
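Murine LDR cells bearing a silenced CMV-driven GFP reporter were exposed to compound for 30 h at 37 C. After PBS washes, GFP-positive cells (20-120 um objects) counted by laser-scanning microplate cytometry.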
PINK1 expr mod: A Quantitative High throughput Screen to Identify Chemical Modulators of PINK1 Expression; PINK1 immunofluorescence, high-content cytometry, 24 h; Potency, µM (series often up to 76.6 µM), for inactives: top-dose activation (PINK1 increase), usual class: activators; 410,000 compounds, 0.2% hits; active means well fitted activation curve with a large enough effect; inconclusive means small, poorly fitted or top-dose-only effect; cell line not stated here; further: % of control where 0% means no effect; nearly all actives have a fitted effect of over 65% in size
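A stable cell line was treated with compounds at 5 concentrations for 24 hours, with CCCP as control. PINK1 levels and mitochondrial localization were measured by immunofluorescence with mitochondrial, cell and nuclear markers after fixation, read by laser-scanning cytometry.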
A549 viability: Nrf2 qHTS screen for inhibitors: counterscreen for cytotoxicity. Potency, µM (top dose mostly 46 µM), for inactives: at the top dose activity change, negative = cytotoxicity, most hits filed as inhibitors. A549 ARE-Fluc cells, CellTiter-Fluor viability, 18-24 h. 390,000 compounds, 0.16% hits; further: on the % scale 0 is the no-effect control and ±100 the full control effect
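A549 ARE-Fluc cells in 5% FBS OPTI-MEM, 5000 cells/well, rested 2 h then exposed to compounds in concentration-response for 18-24 h at 37 °C. Viability by CellTiter-Fluor fluorescence (Ex 405/Em 525) after 30 min; luciferase luminescence (BugLite, 15 min, RT) read afterwards.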
The depositor's hits bear a star; ? = inconclusive; · = no result shown; [ ] = remark or other dose. Unless noted, the call rests on the fitted dose curve; in most records, active means well fitted curve in the direction sought with a large enough effect; inconclusive means small, poorly fitted or top-dose-only effect, or another doubt; inactive means no such curve, though single readings can be large; an effect the other way counts as inactive or inconclusive. Potency means the concentration at half of the fitted maximal effect.

SMILES | Nrf2 inh | Nrf2 activator | Epigenetic derep | PINK1 expr mod | A549 viability
CCOC(=O)C(=Cc1ccc(Br)cc1)C(=O)OCC | 18µM* | ? | 0% | -2% | ?
COc1ccc2[nH]c(=O)c(CNc3cc(C)ccc3C)cc2c1 | 18µM* | 2% | -1% | -2% | ?
COc1ccc(OCC(=O)Nc2cc(-c3nn(C)c(=O)c4ccccc34)ccc2OC)cc1 | 23µM* | 1% | 6% | 4% | -14%
O=C(CCC1N=C2c3ccccc3N=C(SCc3ccccc3Cl)N2C1=O)NCc1ccco1 (stereo unspecified) | 18µM* | 0% | 0% | 2% | ?
CCC(C)Sc1cccc(-c2nc3cc(C)ccn3c2NC2CCCCC2)c1 (stereo unspecified) | ? | 0% | · | 14µM* | ?
CC1=C(C(=O)OCc2ccc3c(c2)OCO3)C(c2ccccc2OCc2ccccc2)NC(=O)N1 (stereo unspecified) | 13µM* | 0% | -1% | -7%[38.3 µM] | -21%
Cc1sc2ncnc(N3CCN(c4ncccn4)CC3)c2c1C | 15µM* | -1% | 0% | -1% | -12%
COc1cccc(CN2C(=O)NC(C)(C3CCN(Cc4cccc(O)c4)CC3)C2=O)c1OC (stereo unspecified) | · | · | · | 0% | ·
CCCCCCC[N+](CC)(CC)CCCCc1ccc(Cl)cc1 | 16µM* | -1% | 4%[16.9 µM] | ? | -7%
C=CCn1c(SCc2csc(C)n2)nc2sc3c(c2c1=O)CCCC3 | 26µM* | 0% | -1% | 3% | -14%
COc1cc(O)c(CC=C(C)C)c(O)c1C(=O)CCc1ccc(O)cc1 | 26µM* | -1% | 0% | 26% | ?
O=C(Nc1cccc(-c2csc(-c3ccccc3)n2)c1)c1cccs1 | 16µM* | 4% | 1% | · | 0%
Cc1ccc(CSc2nnc(SCC(=O)N/N=C/C=C/c3ccccc3[N+](=O)[O-])s2)cc1 | ? | 0% | 1% | 0% | 12%
COc1cc(-c2cnc3ccccc3c2)cc2c1OCCN(S(=O)(=O)C[C@]13CC[C@H](CC1=O)C3(C)C)C2 | · | · | · | 0% | ·
COc1cc2nc(N3CCCN(C)CC3)nc(NC3CCN(C)C3)c2cc1OC (stereo unspecified) | · | · | · | -1% | ·
CCC(C(=O)NC1CCCCCC1)n1nc(C)c2c(C)n(-c3ccccc3)nc2c1=O (stereo unspecified) | 21% | -1% | · | 0% | 1%
Cc1ccc(C(=O)NCCC2=CCCCC2)cc1S(=O)(=O)N1CCOCC1 | ? | 5% | · | 0% | 0%
COc1ccccc1Cn1c(=S)[nH]c2cc(C(=O)N3CCN(c4ccccc4OC)CC3)ccc2c1=O | 0% | 1% | · | 4% | 6%
Cn1c(=O)c2c(nc(N3CCCCCC3)n2Cc2cccc3ccccc23)n(C)c1=O | ? | 0% | -2% | 2% | 23µM*
Cc1cccc(OCC(=O)N/N=C/C=C/c2ccco2)c1 | 12% | 22µM* | ? | 2% | -1%
COC(=O)c1nnn(CC(=O)Nc2c(C)cccc2C)c1N | -8%[9.27 µM] | 0% | -2% | -1% | 1%
Cc1nc2cc(NC(=O)[C@@H]3C[C@@H](Sc4ccccn4)CN3Cc3cccc(F)c3)ccc2s1 | · | · | · | 0% | ·
Cc1cccc(NC(=O)c2c(NC(=O)C(F)(F)F)sc3c2CCCCC3)c1 | 2.6µM* | -3% | -1% | ? | ?
CCCNC(=O)Cn1nc(C)c2c(C)n(-c3ccccc3)nc2c1=O | · | -1% | 0% | 2% | 11%
CC(=O)c1cn(CC(=O)Nc2ccccc2C)c2ccccc12 | 9.2µM* | 0% | 0% | -1% | -6%
SMILES | Nrf2 inh | Nrf2 activator | Epigenetic derep | PINK1 expr mod | A549 viability
CCC(C(=O)OCC(=O)c1c(N)n(CC(C)C)c(=O)n(C)c1=O)c1ccccc1 (stereo unspecified) | 23µM* | -1% | · | 2% | -16%
COc1cc2nc(N3CCCC(O)C3)c(CNCc3ccccc3F)cc2c(OC)c1OC (stereo unspecified) | · | · | · | 2% | ·
COc1ccccc1-c1ccnc(-n2ncc(C(=O)NCc3cccnc3)c2C)n1 | · | · | · | 0% | ·
Cc1ccc(C(=O)N/C(=C\c2ccc(Br)cc2)c2nc(=S)[nH][nH]2)cc1 | ? | 3% | 6% | -2%[38.3 µM] | 26µM*
C=CCn1c(SCC(=O)Nc2ccc(N3CCOCC3)cc2)nnc1-c1ccco1 | -7% | 1% | · | 0% | -17%
CCC1(C2CCN(C(=O)c3ccc4ccccc4c3)CC2)NC(=O)N(CCc2scnc2C)C1=O (stereo unspecified) | · | · | · | 1% | ·
O=[N+]([O-])c1cc(C(F)(F)F)ccc1NCCNC(=S)Nc1ccc(Cl)cc1 | ? | 0% | -2% | 13µM* | ?
Fc1c(F)c(F)c(N/N=C/c2c[nH]c3ccccc23)c(F)c1F | -6% | 13µM* | ? | 23% | -5%
O=C(Nc1ccc(Cl)c(C(F)(F)F)c1)[C@@H]1CC=C[C@@H]2CCN(Cc3ccc(Cl)c(Cl)c3)C(=O)[C@@H]21 | 12µM* | 0% | · | 10% | -11%
COc1cc(/C=N/NC(=O)c2ccc3ccccc3c2)ccc1Oc1ccc([N+](=O)[O-])cn1 | ? | 0% | 0% | 2% | 2%
Cc1ccccc1NC(=O)c1c(NC(=O)C(F)(F)F)sc2c1CCCCC2 | 2.3µM* | -2% | -2% | ? | ?
CN(C)c1ccc(/C=C/c2ccc3ncccc3c2)cc1 | · | · | · | 1% | ·
CCCc1cc(C(=O)Nc2c(C)nn(Cc3ccc(C)cc3)c2C)no1 | ? | 4% | -1% | 0% | -3%
N#C/C(=C\c1ccc[nH]1)C(=O)Nc1ccccc1F | ? | 11µM* | · | -1% | -9%
COc1cc(OC)c(OC)cc1/C=C1/Cc2ccccc2C1=O | 3% | 5.6µM* | · | 1% | 16%
CC(=O)Nc1ccc(Oc2ccccc2)cc1 | 11% | 0% | 1% | 3% | 0%
CC(C)(C)OC(=O)NCCCC[C@H](NC(=O)c1nc[nH]c1C(=O)N[C@@H](CCCCNC(=O)OC(C)(C)C)C(=O)OC(C)(C)C)C(=O)OC(C)(C)C | ? | 0% | -3% | 2% | -14%
COC(=O)c1cc(NC(=O)c2cccc(C(F)(F)F)c2)c(=O)oc1C/C=N/OCc1cccc(Cl)c1Cl | -10% | 13µM* | 2% | 22µM* | -1%
CCC1CN(CCNC(=O)c2ccc3c(c2)OCCO3)Cc2cc(OC)ccc2O1 (stereo unspecified) | · | · | · | 1% | ·
O=C1c2ccccc2C(=O)N1c1ccc2ccccc2n1 | -6% | · | · | · | -11%
Cc1cc(-c2sccc2C)nc(-n2cccc2)n1 | 10% | 5.6µM* | 0% | 1%[38.3 µM] | -5%
O=C1NC(c2ccccc2)=C(c2nc3ccccc3s2)C(c2ccc(F)cc2)N1 (stereo unspecified) | 16µM* | 3% | -1% | -4%[38.3 µM] | ?

Bioassay records deposited in PubChem BioAssay by National Center for Advancing Translational Sciences (NCATS).
